From PubChem BioAssay (NCI) come the findings set out here.

“And” between values parts separate entries of the source, which are not always exact repeats. Equal values may be shown once. Compounds without any hit were thinned out: in the full panel of roughly 83,000, 20% have a hit.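 Cell lines were cultured in 96-well plates, exposed to a single compound concentration, and assessed for percent growth 48 hours later.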 The source made the active and inactive calls. Rule for the calls: active = growth percent below 10; inactive = the rest.

Assay in all cases: NCI-60 one-dose screen, 48 h (100 = growth as untreated, 0 = no growth, -100 = all killed)
Holding throughout (conditions): 10 µM unless noted

The subject of assay [1] is DU-145 prostate.
Assay [2] deals with K-562 leukemia.
The subject of assay [3] is MALME-3M melanoma.
Assay [4] has as its system MDA-MB-231 breast.
For assay [5], the system named is RXF 393 renal.
Assay [6] concerns SF-268 CNS.
In assay [7] the test system is SF-295 CNS.
For assay [8], the system named is SF-539 CNS.
Assay [9] concerns UACC-257 melanoma.
The subject of assay [10] is M14 melanoma.
In assay [11] the test system is HCT-15 colon.
The subject of assay [12] is HT29 colon.
Assay [13] deals with SNB-75 CNS.
Assay [14] concerns SNB-19 CNS.
Assay [15] deals with U251 CNS.
For assay [16], the system named is PC-3 prostate.
Assay [17] has as its system SK-MEL-5 melanoma.
Assay [18] relates to UACC-62 melanoma.
For assay [19], the system named is LOX IMVI melanoma.
The test system of assay [20] is SK-MEL-28 melanoma.

Take `O=C1OC(c2ccccc2)=N/C1=C\c1ccccc1`: the growth in assay [1] was 113% (inactive); in assay [2] it was 104% (inactive); in [3], 86.4% (inactive); in assay [4], 111% (inactive); in [5], 106% (inactive); in assay [6], 103% (inactive). Moreover, the growth in assay [7] is 99% (inactive); in assay [8], 99.5% (inactive); in [9], 96.5% (inactive); in assay [10], 100% (inactive); in assay [11] it was 105% (inactive); in [12], 113% (inactive). Further, the growth is 83% (inactive) in assay [13]; 98.9% (inactive) in [14]; 91% (inactive) in [15]; 95.9% (inactive) in [16]; 97.7% (inactive) in assay [17]; 101% (inactive) in [18]. In addition, the growth was 98.1% (inactive) in [19] and 108% (inactive) in assay [20].
For the compound `Cc1ccc(=O)[nH]n1`, the growth in [1] was 101% (inactive) and 116% (inactive); in assay [2] it was 99.7% (inactive) and 97.2% (inactive); in assay [3] it was 112% (inactive) and 106% (inactive); in assay [4], 118% (inactive); in [5] it was 105% (inactive); in assay [6], 99.4% (inactive) and 103% (inactive). Besides, the growth in assay [7] is 113% (inactive) and 101% (inactive); in assay [8] it was 110% (inactive) and 109% (inactive); in [9], 101% (inactive) and 94.1% (inactive); in assay [10] it was 111% (inactive) and 110% (inactive); in assay [11], 110% (inactive) and 105% (inactive); in assay [12] it was 108% (inactive) and 99.5% (inactive). Further, the growth in assay [13] was 108% (inactive) and 103% (inactive); in [14], 93.9% (inactive); in assay [15], 99.7% (inactive) and 92.4% (inactive); in assay [16] it was 96.3% (inactive) and 92% (inactive); in assay [18], 106% (inactive) and 104% (inactive); in [19], 94.7% (inactive) and 107% (inactive). Moreover, the growth in assay [20] was 111% (inactive) and 115% (inactive).
As to `NC(=O)NCCCC(N)C(=O)O` (centres undefined), the growth was 101% (inactive) in assay [1]; 97.9% (inactive) in [2]; 93.1% (inactive) in [3]; 104% (inactive) in assay [4]; 106% (inactive) in assay [5]; 104% (inactive) in assay [6]. The growth is 117% (inactive) in assay [7]; 103% (inactive) in assay [8]; 102% (inactive) in assay [9]; 100% (inactive) in assay [10]; 109% (inactive) in [11]; 101% (inactive) in assay [12]. Also, the growth in [13] was 104% (inactive); in [14] it was 92.1% (inactive); in assay [15], 96.2% (inactive); in [16], 95.5% (inactive); in assay [18], 102% (inactive); in [19], 67.6% (inactive). Further, in [20], the growth is 99% (inactive).
On to `CC(=O)Nc1ccc(S(N)(=O)=O)cc1`, for which the growth in [1] was 111% (inactive) and 113% (inactive); in [2], 102% (inactive) and 110% (inactive); in assay [3], 109% (inactive); in [4] it was 102% (inactive) and 119% (inactive); in assay [5], 115% (inactive); in assay [6] it was 105% (inactive) and 115% (inactive). The growth in assay [7] is 93.8% (inactive) and 92.8% (inactive); in [8], 100% (inactive) and 101% (inactive); in assay [9], 88.6% (inactive) and 94.9% (inactive); in assay [10] it was 98.6% (inactive) and 103% (inactive); in assay [11], 107% (inactive) and 93.5% (inactive); in assay [12], 106% (inactive) and 96.8% (inactive). Further, the growth in assay [13] is 107% (inactive) and 92.5% (inactive); in [14], 98.3% (inactive) and 107% (inactive); in assay [15], 93% (inactive) and 96.2% (inactive); in [16] it was 81.2% (inactive) and 99.1% (inactive); in assay [18] it was 99.8% (inactive); in [20] it was 107% (inactive) and 110% (inactive).
As for `CCCCCCCCCCCCCCCCC(C(=O)O)C(O)(CC(=O)O)C(=O)O` (centres undefined), the growth in assay [1] is 124% (inactive) and -1.43% (active); in assay [2], 90.9% (inactive) and 1.15% (active); in assay [3] it was 108% (inactive) and -8.6% (active); in assay [4], 126% (inactive) and 14.1% (inactive); in assay [5] it was 98.4% (inactive) and 9.56% (active); in [6], 116% (inactive) and 10% (inactive). The growth in assay [7] is 15.4% (inactive); in assay [8], 109% (inactive) and -20.3% (active); in assay [9], 115% (inactive) and 18.2% (inactive); in [10] it was 102% (inactive) and -34.8% (active); in assay [11] it was 105% (inactive) and 66.4% (inactive); in assay [12], 93.9% (inactive) and -31.8% (active). Further, the growth was 98.8% (inactive) and -58.3% (active) in [13]; 110% (inactive) and 15% (inactive) in assay [14]; 101% (inactive) and 8.93% (active) in assay [15]; 110% (inactive) and 19.8% (inactive) in assay [16]; 108% (inactive) and -70.3% (active) in assay [18]; 108% (inactive) in assay [20].
